Measurements: PubChem BioAssay (Tox21)
Records with an inconclusive call do not appear. A number with no mark means an inactive call. Active and inactive are the calls of the source. The call rests on the fitted dose curve; in most records, active means well fitted cell-killing curve with a large enough effect in the repeat runs; inconclusive means weak or mixed curves, or effect the other way; inactive means flat fitted curve, though single readings scatter.

Test: cAMP Responsive Elements (CRE) small molecule antagonists, cell-based qHTS assay: qHTS cell viability counter screen (AID 2060913); further: nearly all actives have a fitted effect of over 40% in size
Conditions: CRE-bla HEK293T viability, CellTiter-Glo luminescence, 5 h; series mostly up to 92.4 µM; viability change, negative = cytotoxic: at the top concentration
In short: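 Viability of NKH477-stimulated (0.25 uM final) CRE-bla HEK293T cells is measured by CellTiter-Glo luminescence following 3 hrs compound exposure at 37 C.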
On the % scale 0 is the no-effect control and ±100 the full control effect.

In the case of `CCC(=O)CC(C)CC` (stereo not given), the viability change, negative = cytotoxic is reported as -1.01% [at 0.349 µM].

First: CCc1c(C(=O)O)c(=O)cnn1-c1ccc(Cl)cc1
Second: CCCOC(=O)c1ccc(O)cc1
The “viability change, negative = cytotoxic” value of the first is lower: -4.24% for the first, 2.88% for the second.

Compared with `O=C(Cl)c1cc(Cl)cc(Cl)c1`, `CC(C)(C)OC(=O)c1ccccc1C(=O)O` is higher in “viability change, negative = cytotoxic” value: 5.4% for the first, 9.47% for the second.

Compared with `NCCOCCN`, `C=CCOCC(O)CCl` (stereo not given) is lower in “viability change, negative = cytotoxic” value: 0.743% for the first, 0.422% for the second.

First: Oc1ccc(Cc2ccccc2)cc1
Second: CCC(CO)(CO)CO
The “viability change, negative = cytotoxic” value of the first is lower: -19% for the first, 8.14% for the second.

For `CCCCCCCCCCCCCCCC(=O)OC/C=C(C)/C=C/C=C(C)/C=C/C1=C(C)CCCC1(C)C`, the “viability change, negative = cytotoxic” value was 7.88%.

First: O=C(Nc1ccc(Cl)c(Cl)c1)C1CC1
Second: CN=C(NC#N)Nc1ccc(C2=NNC(=O)CC2C)cc1 (stereo not given)
The “viability change, negative = cytotoxic” value of the first is lower: -9.05% [at 42.5 µM] for the first, 3.37% [at 42.5 µM] for the second.

Going from `Cc1cccc(C)c1OCC(=O)N[C@@H](Cc1ccccc1)[C@@H](O)C[C@H](Cc1ccccc1)NC(=O)[C@H](C(C)C)N1CCCNC1=O` to `CC(C)C[C@H](NC(=O)[C@H](CCc1ccccc1)NC(=O)CN1CCOCC1)C(=O)N[C@@H](Cc1ccccc1)C(=O)N[C@@H](CC(C)C)C(=O)[C@@]1(C)CO1`, the “viability change, negative = cytotoxic” value falls from 1.36% [at 42.5 µM] to -0.0993% [at 42.5 µM].

Going from `CC(C)(C)c1ccc(C(=O)CCCN2CCC(OC(c3ccccc3)c3ccccc3)CC2)cc1` to `O=C(OCCOCCO)c1ccccc1Nc1cccc(C(F)(F)F)c1`, the “viability change, negative = cytotoxic” value rises from -12.1% [at 42.5 µM] to 1.67% [at 42.5 µM].

Going from `CC(=O)NC(=O)c1ccccc1O` to `CCCCCCCCCCCCCc1ccccc1`, the “viability change, negative = cytotoxic” value falls from 2.01% [at 42.5 µM] to -11.1% [at 42.5 µM].

In the case of `O=C(Cl)c1ccc(C(=O)Cl)cc1`, the Potency is reported as “inactive”.
With `C=C1C[C@H]2[C@@H]3C=C(C)C4=CC(=O)CC[C@]4(C)[C@H]3CC[C@]2(C)[C@@]1(OC(C)=O)C(C)=O` the Potency was “inactive”.
